Hit rate of the full screen: of about 310,000 compounds, about 14,000 (4.5%) showed an effect of 50% or more. Effects have a minus sign here. The full list was thinned out, with strong results kept by preference.
The molecules below were run against human ether-à-go-go-related gene (hERG) potassium channel (human, UniProt Q12809) (assay: primary screen, population patch clamp on CHO cells stably expressing hERG; higher = less effect of the substance).
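Further: peak tail current of the secondary pulse compared with the same well before compound.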

human ether-à-go-go-related gene (hERG) potassium channel, sequence (Q12809 whole entry, looked up): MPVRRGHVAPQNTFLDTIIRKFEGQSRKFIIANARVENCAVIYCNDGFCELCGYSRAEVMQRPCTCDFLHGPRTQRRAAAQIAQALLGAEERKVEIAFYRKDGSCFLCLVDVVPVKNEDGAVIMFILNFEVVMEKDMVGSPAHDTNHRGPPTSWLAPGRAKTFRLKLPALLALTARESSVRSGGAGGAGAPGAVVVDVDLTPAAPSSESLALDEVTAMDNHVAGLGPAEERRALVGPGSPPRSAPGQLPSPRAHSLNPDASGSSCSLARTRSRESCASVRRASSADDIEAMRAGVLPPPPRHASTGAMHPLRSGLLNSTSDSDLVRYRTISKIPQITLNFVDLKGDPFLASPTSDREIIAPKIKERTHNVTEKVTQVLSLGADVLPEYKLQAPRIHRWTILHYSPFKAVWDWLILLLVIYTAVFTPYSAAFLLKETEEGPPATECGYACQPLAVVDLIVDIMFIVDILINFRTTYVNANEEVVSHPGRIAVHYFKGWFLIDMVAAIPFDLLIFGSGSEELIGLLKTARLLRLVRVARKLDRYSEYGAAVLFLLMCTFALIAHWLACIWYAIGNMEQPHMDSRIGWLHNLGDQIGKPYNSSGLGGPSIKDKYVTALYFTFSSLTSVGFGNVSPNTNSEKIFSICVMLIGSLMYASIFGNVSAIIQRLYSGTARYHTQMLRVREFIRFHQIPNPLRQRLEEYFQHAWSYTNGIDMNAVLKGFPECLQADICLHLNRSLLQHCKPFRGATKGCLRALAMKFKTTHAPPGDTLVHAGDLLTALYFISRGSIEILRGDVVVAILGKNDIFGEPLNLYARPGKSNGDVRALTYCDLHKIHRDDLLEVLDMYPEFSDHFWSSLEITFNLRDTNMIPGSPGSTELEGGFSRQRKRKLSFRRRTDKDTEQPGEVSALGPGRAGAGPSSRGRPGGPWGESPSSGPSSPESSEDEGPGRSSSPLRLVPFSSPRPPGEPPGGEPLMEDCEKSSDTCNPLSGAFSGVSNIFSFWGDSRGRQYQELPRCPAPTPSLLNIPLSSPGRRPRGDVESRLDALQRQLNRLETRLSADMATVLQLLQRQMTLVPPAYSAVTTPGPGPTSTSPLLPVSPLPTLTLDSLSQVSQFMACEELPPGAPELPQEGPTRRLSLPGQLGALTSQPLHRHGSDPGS

First: O=c1[nH]c(=O)n(Cc2ccccc2)c(O)c1/C=N/Nc1c(F)c(F)c(F)c(F)c1F
Second: Oc1c(N=NC(=S)Nc2ccccc2F)c2ccccc2n1Cc1ccc(F)cc1
The “hERG current change (%, negative = inhibition) at 10uM” value of the first is lower: 3.83% for the first, 18.7% for the second.

Going from `COc1ccc(-c2csc(N)n2)cc1` to `COc1ccc(C(=O)N=c2sc3c(C)ccc(OC)c3n2C)cc1`, the “hERG current change (%, negative = inhibition) at 10uM” value rises from -6.71% to 6.32%.

Compared with `COc1cccc(-c2ccc3nnc(SCC(=O)N4CCCC4)n3n2)c1`, `O=C(NCC(=O)N1CCN(c2cccc(Cl)c2)CC1)c1ccc(Br)o1` is lower in “hERG current change (%, negative = inhibition) at 10uM” value: -17.1% for the first, -78.4% for the second.

Compared with `Clc1nc(CN2CCOCC2)nc2sc3c(c12)CCC3`, `Clc1nc(CN2CCCCC2)nc2sc3c(c12)CCC3` is lower in “hERG current change (%, negative = inhibition) at 10uM” value: 14.5% for the first, -33.6% for the second.

Going from `COc1cc2c(cc1OC)CN(c1nc(CN3CCCCC3)nc3sc4c(c13)CCCC4)CC2` to `c1ccc2c(c1)CCN(c1nc(CN3CCOCC3)nc3sc4c(c13)CCCC4)C2`, the “hERG current change (%, negative = inhibition) at 10uM” value rises from -81.2% to -60.2%.

Going from `Clc1nc(CN2CCCCC2)nc2sc3c(c12)CCCC3` to `O=S(=O)(Nc1nc(CN2CCOCC2)nc2sc3c(c12)CCCC3)c1cc(F)ccc1F`, the “hERG current change (%, negative = inhibition) at 10uM” value falls from -23.1% to -34.9%.

Compared with `CCOC(=O)c1nn(-c2ccc(C)cc2)c2nc(Nc3ccccc3)cc(=O)n12`, `Cc1onc(-c2c(F)cccc2Cl)c1C(=O)ONC(=O)c1ccccc1` is lower in “hERG current change (%, negative = inhibition) at 10uM” value: 21.9% for the first, 8.85% for the second.

Compared with `Cc1ccccc1CN(c1ccc(C(=O)N/N=C/c2ccc(OCC(N)=O)cc2)cc1)S(C)(=O)=O`, `CC(=O)Nc1ccc(S(=O)(=O)N(CC(=O)O)Cc2ccccc2)cc1` is lower in “hERG current change (%, negative = inhibition) at 10uM” value: 5.85% for the first, -12.6% for the second.

First: CO/N=C/c1cccn1-c1nccc(N(C)C)c1C#N
Second: CCn1c(SCC(=O)N/N=C/c2ccc(O)c(OC)c2)nc2ccccc21
The “hERG current change (%, negative = inhibition) at 10uM” value of the first is lower: -2.01% for the first, 2.36% for the second.

First: CCCN1CCN(C(=O)CCS(=O)(=O)c2cc3c(cc2Cl)NC(=O)CO3)CC1
Second: Cc1ccc2oc(C(=O)N3CCN(CCO)CC3)c(C)c2c1
The “hERG current change (%, negative = inhibition) at 10uM” value of the first is lower: -48% for the first, 13.7% for the second.

Compared with `COc1ccc(S(=O)(=O)NCC2CCCN(C(=O)CCC(F)(F)F)C2)cc1` (stereo not shown), `CCc1ccc(OCC(=O)NC(=S)Nc2ccc(S(=O)(=O)NC3CCCCC3)cc2)cc1` is higher in “hERG current change (%, negative = inhibition) at 10uM” value: 2.06% for the first, 19.9% for the second.

First: COc1ccc(N(C(=O)Cn2nnc3ccccc32)C(C(=O)NCc2ccco2)c2cccnc2)cc1 (stereo not shown)
Second: COc1ccc(CC2(CO)CCN(Cc3cc4ccccc4o3)CC2)cc1
The “hERG current change (%, negative = inhibition) at 10uM” value of the first is higher: 9.77% for the first, -52.2% for the second.

First: Cc1ccccc1CSc1nccn1-c1ccccc1
Second: OCCC1CN(Cc2cccn2-c2ccccn2)CCN1Cc1ccccc1 (stereo not shown)
The “hERG current change (%, negative = inhibition) at 10uM” value of the first is higher: -8.94% for the first, -76.5% for the second.

Compared with `CC(C)[C@H](NC(=O)N1CCC(Cc2ccccc2)CC1)C(=O)O`, `CCC(C)[C@H](NC(=O)N1CCC(Cc2ccccc2)CC1)C(=O)O` (stereo partly shown) is higher in “hERG current change (%, negative = inhibition) at 10uM” value: 6.12% for the first, 15.2% for the second.

Compared with `CC(C)NC(=S)N1CCC(Cc2ccccc2)CC1`, `CC(C)CNC(=S)N1CCC(Cc2ccccc2)CC1` is lower in “hERG current change (%, negative = inhibition) at 10uM” value: -2.26% for the first, -40.1% for the second.

First: CC(C(O)c1ccc(O)cc1)N1CCC(Cc2ccccc2)CC1.O.O=C(O)C(O)C(O)C(=O)O (stereo not shown)
Second: CC(C(O)c1ccc(O)cc1)N1CCC(Cc2ccccc2)CC1.O=C(O)C(O)C(O)C(=O)O (stereo not shown)
The “hERG current change (%, negative = inhibition) at 10uM” value of the first is higher: -65.4% for the first, -71.4% for the second.

Compared with `C[C@H](NC(=O)N1CCC(Cc2ccccc2)CC1)C(=O)O`, `CC(C)C(=O)N1CCC(Cc2ccccc2)CC1` is lower in “hERG current change (%, negative = inhibition) at 10uM” value: 15.5% for the first, 4.6% for the second.

Compared with `C[C@@H](CN1CCC(Cc2ccccc2)CC1)[C@@H](O)c1ccc(O)cc1.Cl`, `OCC1(Cc2ccccc2)CCN(Cc2cc3ccccc3o2)CC1` is higher in “hERG current change (%, negative = inhibition) at 10uM” value: -71.3% for the first, -51.7% for the second.

First: CCOC(=O)Cc1csc(NC(=O)c2cc(OC)cc(OC)c2)n1
Second: COC(=O)c1cc(Cl)c(NC(=O)/C=C/c2ccc(Cl)cc2)cc1OC
The “hERG current change (%, negative = inhibition) at 10uM” value of the first is higher: -10.6% for the first, -15.7% for the second.

Compared with `O=C(O)c1cccc(CN2C(=O)CSC2=O)c1`, `Cc1ccc(CN2CCc3[nH]c(=O)[nH]c(=O)c3C2)cc1` is lower in “hERG current change (%, negative = inhibition) at 10uM” value: 19.4% for the first, 17.5% for the second.

Going from `OCC1(Cc2ccccc2)CCN(Cc2cnc(-c3cccc4ccccc34)nc2)CC1` to `O=C(COc1cccc2cccnc12)Nc1ccccc1N1CCOCC1`, the “hERG current change (%, negative = inhibition) at 10uM” value falls from 10.8% to -37.7%.

Compared with `COc1ccc(CN2CCN(Cc3cc4ccccc4o3)CC2CCO)cc1C` (stereo not shown), `Cc1ccc(CN2CCN(Cc3ccccn3)CC2CCO)cc1` (stereo not shown) is lower in “hERG current change (%, negative = inhibition) at 10uM” value: -40.4% for the first, -47.9% for the second.

First: CCCC(=O)Nc1ccc(C(=O)NNC(=O)c2cccs2)cc1
Second: CCCNC(=O)c1ccc(N2CCC3(CC2)CC(c2cccc(Br)c2)=NO3)c(NC(=O)c2c(Cl)cccc2Cl)c1
The “hERG current change (%, negative = inhibition) at 10uM” value of the first is higher: 12.2% for the first, 5.92% for the second.

Going from `CC1(C)COC(c2coc3ccccc3c2=O)OC1` to `CC1(C)CC(=O)c2sc(NC(=O)c3ccccc3)nc2C1`, the “hERG current change (%, negative = inhibition) at 10uM” value falls from 3.85% to 2.82%.

Compared with `O=C(c1cccc(Br)c1)N1CCN(c2ccccn2)CC1`, `O=C(NCC(=O)N1CCN(c2ccccc2)CC1)c1ccc(Br)o1` is lower in “hERG current change (%, negative = inhibition) at 10uM” value: -4.19% for the first, -39.9% for the second.

First: Cc1ccc(CN2CCN(Cc3cccn3-c3ccc(Cl)cn3)CC2CCO)o1 (stereo not shown)
Second: Cc1ccc(CN2CCN(Cc3cccn3-c3ccccn3)CC2CCO)o1 (stereo not shown)
The “hERG current change (%, negative = inhibition) at 10uM” value of the first is higher: -23.3% for the first, -66.1% for the second.

First: OCCC1CN(Cc2cccn2-c2ccccn2)CCN1C1CCCC1 (stereo not shown)
Second: OCCC1CN(Cc2cccn2-c2ccccn2)CCN1C1CCCCC1 (stereo not shown)
The “hERG current change (%, negative = inhibition) at 10uM” value of the first is higher: -18.9% for the first, -57.1% for the second.

Compared with `OCCC1CN(Cc2cccn2-c2ncccn2)CCN1C1CCCC1` (stereo not shown), `Cc1ccc(CN2CCN(Cc3cccn3-c3ccccn3)CC2CCO)cc1` (stereo not shown) is lower in “hERG current change (%, negative = inhibition) at 10uM” value: -6.11% for the first, -82% for the second.

Compared with `Cc1ccc(CN2CCN(Cc3cnc(N(C)C)s3)CC2CCO)o1` (stereo not shown), `Cc1ccc2c(C)c(C(=O)N3CCN(Cc4ccccn4)CC3)oc2c1C` is lower in “hERG current change (%, negative = inhibition) at 10uM” value: 6.05% for the first, -23.1% for the second.

Going from `CC1CN(C(=O)C2CC(=O)N(c3ccc(Cl)cc3)C2)CC(C)O1` (stereo not shown) to `Cc1cc(C(=O)N2CCN(c3cc(Cl)ccc3C)CC2)on1`, the “hERG current change (%, negative = inhibition) at 10uM” value falls from -13.3% to -58.7%.

Compared with `COC(=O)c1ccc(/C=N\N2CCN(Cc3ccc(C)cc3)CC2)cc1`, `Cc1ccc2oc(C(=O)N3CCN(Cc4ncccc4C)CC3)c(C)c2c1` is lower in “hERG current change (%, negative = inhibition) at 10uM” value: 9.51% for the first, -78.3% for the second.

Going from `O=C(CCN1C(=O)/C(=C/c2ccccc2F)SC1=S)NCCc1ccc(O)cc1` to `O=C(NCC(=O)N1CCN(c2ccccc2F)CC1)c1ccc(Br)o1`, the “hERG current change (%, negative = inhibition) at 10uM” value falls from 14.1% to -39.1%.

Compared with `Fc1ccc(Br)cc1C1C=C(c2ccc(Br)s2)Nc2ncnn21` (stereo not shown), `Cc1c(C(=O)N2CCN(c3ncccn3)CC2)oc2ccc(Cl)cc12` is lower in “hERG current change (%, negative = inhibition) at 10uM” value: 9% for the first, -23.3% for the second.

Going from `COCCCNC(=O)c1ccc(CS(=O)(=O)c2ccccc2C)o1` to `O=C(NCC(=O)N1CCN(c2ccccc2O)CC1)c1ccc(Br)o1`, the “hERG current change (%, negative = inhibition) at 10uM” value falls from 7.74% to -4.93%.

First: O=C(NCc1cccnc1)C1c2ccccc2C(=O)N1C1CCCCCC1 (stereo not shown)
Second: S=C(Nc1ccc(Oc2ccc(NC(=S)NC3CCCCC3)cc2)cc1)NC1CCCCC1
The “hERG current change (%, negative = inhibition) at 10uM” value of the first is lower: 2.21% for the first, 17.6% for the second.

First: O=C(O)c1cccc2c1NC(C(=O)O)C1CC(Sc3ccccc3[N+](=O)[O-])C(Cl)C21 (stereo not shown)
Second: Cc1c(C(=O)N2CCN(C(=O)c3ccccc3)CC2)oc2ccc(F)cc12
The “hERG current change (%, negative = inhibition) at 10uM” value of the first is higher: -0.458% for the first, -44.8% for the second.

First: Cc1ccc2oc(C(=O)N3CCN(Cc4nccn4C)CC3)c(C)c2c1
Second: Cc1c(C(=O)N2CCN(CCc3ccccn3)CC2)oc2ccc(Cl)cc12
The “hERG current change (%, negative = inhibition) at 10uM” value of the first is higher: -41.3% for the first, -81.1% for the second.

Compared with `Cc1cc2oc(C(=O)N3CCN(CCc4ccccn4)CC3)c(C)c2cc1C`, `Cc1c(C(=O)N2CCN(CCc3ccccn3)CC2)oc2ccc(F)cc12` is lower in “hERG current change (%, negative = inhibition) at 10uM” value: -21.2% for the first, -72.1% for the second.

First: CC(C)CN(C(=O)c1ccc(S(=O)(=O)N2CCCC2)cc1)C1CCS(=O)(=O)C1 (stereo not shown)
Second: Cc1ccc(C(=O)N2CCN(C(=O)N3CCOCC3)CC2)cc1
The “hERG current change (%, negative = inhibition) at 10uM” value of the first is higher: -3.52% for the first, -5.64% for the second.

First: Cc1cccc(NC(=O)C(=O)NCc2ccc3c(c2)OCO3)c1C
Second: Cc1ccc(Cl)cc1N1CCN(C(=O)CNC(=O)c2ccc(Br)o2)CC1
The “hERG current change (%, negative = inhibition) at 10uM” value of the first is higher: -16.5% for the first, -55.9% for the second.

First: CCN(CC)C(=O)Oc1nnc(SC(C)C)n1-c1ccc(Cl)c(Cl)c1
Second: COC(=O)c1ccccc1Oc1nc(Cl)cc(OC)n1
The “hERG current change (%, negative = inhibition) at 10uM” value of the first is higher: -7.2% for the first, -12.1% for the second.

First: Cc1ncoc1C(=O)N1CCCC(C(=O)c2cccc(OC(C)C)c2)C1 (stereo not shown)
Second: Cc1ccc(C)c(C(C)NC(=O)C2CCCO2)c1 (stereo not shown)
The “hERG current change (%, negative = inhibition) at 10uM” value of the first is lower: 10.3% for the first, 17.6% for the second.

Compared with `CC(=O)N1CCN(C(=O)CNC(=O)c2ccc(Br)o2)CC1`, `Cc1cc(C(=O)N2CCN(c3ccc(F)cc3)CC2)on1` is lower in “hERG current change (%, negative = inhibition) at 10uM” value: 22.2% for the first, -14.5% for the second.

First: Cc1ccc(Cl)cc1N1CCN(C(=O)c2noc(C)c2[N+](=O)[O-])CC1
Second: O=C(NCc1ccco1)C(=O)NCC(c1ccco1)N1CCOCC1 (stereo not shown)
The “hERG current change (%, negative = inhibition) at 10uM” value of the first is lower: 1.15% for the first, 13% for the second.

— publication PMC4336329 (PLoS ONE, 2015)
